Details in all cases: mRNA level, 48 h; actives raise or lower the signal
Read-out in test [1]: Glutathione S-transferase M3 (GSTM3), GSTM3 (gene 2947)
Description: LTEA_HepaRG_GSTM3: Life Technologies and Expression Analysis (LTEA) Assay for Glutathione S-transferase M3 (GSTM3) using HepaRG (AID 2283501). In short, it runs like this:
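Expression of GSTM3 is determined by qRT-PCR in human liver HepaRG cells treated 48 h with an 8-point half-log range from 100 uM in 0.5% DMSO.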

Read-out in test [2]: Heat shock 70 kDa protein 1 (HSPA1A), gene 3303
Description: LTEA_HepaRG_HSPA1A: Life Technologies and Expression Analysis (LTEA) Assay for Heat shock 70 kDa protein 1 (HSPA1A) using HepaRG (AID 2283502). In short, it runs like this: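 Cells were plated and cultured for 48 h, then switched to serum-free induction medium. Chemicals were added at eight half-log concentrations up to 100 uM for 48 h. RNA was then isolated and HSPA1A measured by qRT-PCR with bidirectional curve fitting against DMSO.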

Read-out in test [3]: Hypoxia-inducible factor 1-alpha (Homo sapiens) (UniProt Q16665)
As to the kind of experiment: LTEA_HepaRG_HIF1A: Life Technologies and Expression Analysis (LTEA) Assay for Hypoxia-inducible factor 1 (HIF1A) Trancription factor using HepaRG (AID 2283503). The method, boiled down:
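HIF1A transcript level read by qRT-PCR (ACTB, GAPDH, POLR2A normalization) after 48 h chemical exposure of HepaRG cultures. Eight half-log concentrations, top 100 uM, 0.5% DMSO vehicle, duplicates; bidirectional curve fit against DMSO baseline.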

Read-out in test [4]: 3-Hydroxy-3-Methylglutaryl-CoA Synthase 2 (HMGCS2), HMGCS2 (gene 3158)
As to the kind of experiment: LTEA_HepaRG_HMGCS2: Life Technologies and Expression Analysis (LTEA) Assay for 3-Hydroxy-3-Methylglutaryl-CoA Synthase 2 (HMGCS2) using HepaRG (AID 2283504). The method, boiled down:
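This steatosis marker was read as HMGCS2 mRNA change in HepaRG cells treated 48 h with up to 100 uM chemical. Normalisation used housekeeping genes; activity in either direction was fitted relative to 0.5% DMSO vehicle.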

Read-out in another test: HGF (gene 3082)
As to the kind of experiment: LTEA_HepaRG_HGF: Life Technologies and Expression Analysis (LTEA) Assay for Hepatocyte Growth Facto (HGF) using HepaRG (AID 2283505). In short, it runs like this: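 Using HepaRG monolayers kept in 0.5% DMSO, chemicals were tested in duplicate over eight half-log concentrations from 100 uM for 48 h. Endpoint: HGF mRNA change relative to DMSO, normalized to ACTB/GAPDH/POLR2A.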

Read-out in test [5]: Insulin Like Growth Factor 1 (IGF1), IGF1 (gene 3479)
As to the kind of experiment: LTEA_HepaRG_IGF1: Life Technologies and Expression Analysis (LTEA) Assay for Insulin Like Growth Factor 1 (IGF1) using HepaRG (AID 2283506). In short, it runs like this:
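Cells are thawed, plated and cultured 48 h, then exposed in duplicate to chemical (highest 100 uM, half-log steps, 0.5% DMSO) for another 48 h. Total RNA is analysed by Fluidigm qRT-PCR for IGF1 expression relative to vehicle.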

Read-out in test [6]: Intercellular Adhesion Molecule 1 (ICAM1), ICAM1 (gene 3383)
Description: LTEA_HepaRG_ICAM1: Life Technologies and Expression Analysis (LTEA) Assay for Intercellular Adhesion Molecule 1 (ICAM1) using HepaRG (AID 2283507). In short, it runs like this:
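Using the human liver line HepaRG, compounds are tested in duplicate over 48 h at concentrations up to 100 uM. Expression is determined by TaqMan qRT-PCR, normalized to endogenous controls, and analysed relative to 0.5% DMSO vehicle.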

Read-out in test [7]: Insulin-like growth factor-binding protein 1 (IGFBP1), IGFBP1 (gene 3484)
As to the kind of experiment: LTEA_HepaRG_IGFBP1: Life Technologies and Expression Analysis (LTEA) Assay for Insulin-like growth factor-binding protein 1 (IGFBP1) using HepaRG (AID 2283508). In short, it runs like this:
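HepaRG, 48 h, 8 conc. (max 100 uM, half-log), duplicates, 0.5% DMSO. Readout: TaqMan qRT-PCR, ACTB/GAPDH/POLR2A normalisation. Fit: bidirectional vs DMSO.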

Read-out in test [8]: Interleukin 6 (IL6), IL6 (gene 3569)
Description: LTEA_HepaRG_IL6: Life Technologies and Expression Analysis (LTEA) Assay for Interleukin 6 (IL6) using HepaRG (AID 2283509). The method, boiled down:
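Changes in IL6 mRNA, up or down relative to 0.5% DMSO controls, were derived from concentration-response curves in human HepaRG cells treated for 48 h at up to 100 uM, with ACTB, GAPDH and POLR2A as normalizers.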

Read-out in test [9]: Interleukin 6 Receptor (IL6R), IL6R (gene 3570)
As to the kind of experiment: LTEA_HepaRG_IL6R: Life Technologies and Expression Analysis (LTEA) Assay for Interleukin 6 Receptor (IL6R) using HepaRG (AID 2283510).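 On AC50: differentiated human HepaRG liver cells in serum-free induction medium; TaqMan qRT-PCR signal normalized to ACTB GAPDH and POLR2A housekeeping genes.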 In short, it runs like this:
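Cells were thawed, plated and cultured 48 h, then medium was changed to serum-free induction medium. Chemicals were added in duplicate (100 uM top, half-log steps, 0.5% DMSO) for 48 h. Lysates were analyzed by qRT-PCR for IL6R expression.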

Read-out in test [10]: Potassium channel subfamily K member 1 (KCNK1), KCNK1 (gene 3775)
As to the kind of experiment: LTEA_HepaRG_KCNK1: Life Technologies and Expression Analysis (LTEA) Assay for Potassium channel subfamily K member 1 (KCNK1) using HepaRG (AID 2283511). In short, it runs like this: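 Human HepaRG cultures receive test chemicals for 48 h in 0.5% DMSO, top concentration 100 uM with half-log dilutions. Induction or suppression of KCNK1 mRNA relative to DMSO is derived by bidirectional fitting of qRT-PCR data.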

Read-out in test [11]: Keratin 19 (KRT19), KRT19 (gene 3880)
Description: LTEA_HepaRG_KRT19: Life Technologies and Expression Analysis (LTEA) Assay for Keratin 19 (KRT19) using HepaRG (AID 2283512). The method, boiled down:
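Readout is qRT-PCR of KRT19 mRNA, normalized to ACTB, GAPDH and POLR2A, from HepaRG cells treated 48 h with eight-point half-log dilutions topping at 100 uM. Activity in either direction is scored relative to 0.5% DMSO vehicle.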

Read-out in test [12]: JUN Transcription Factor, JUN (gene 3725)
As to the kind of experiment: LTEA_HepaRG_JUN: Life Technologies and Expression Analysis (LTEA) Assay for JUN Transcription Factor using HepaRG (AID 2283513). In short, it runs like this: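 Read-out is JUN transcript level by TaqMan qRT-PCR, normalized to ACTB, GAPDH and POLR2A, after 48 h chemical treatment of HepaRG cells. Concentration-response spanned eight half-log points up to 100 uM in 0.5% DMSO.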

Read-out in test [13]: Lipase C (LIPC), LIPC (gene 3990)
Description: LTEA_HepaRG_LIPC: Life Technologies and Expression Analysis (LTEA) Assay for Lipase C (LIPC) using HepaRG (AID 2283514). The method, boiled down:
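In this multiplexed gene-expression screen, human HepaRG cultures received test chemicals for 48 h across eight concentrations with 100 uM highest, in duplicate. Values reflect LIPC mRNA induction or suppression versus DMSO vehicle, from normalized qRT-PCR.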

Read-out in test [14]: Lipoprotein lipase (LPL), LPL (gene 4023)
Description: LTEA_HepaRG_LPL: Life Technologies and Expression Analysis (LTEA) Assay for Lipoprotein lipase (LPL) using HepaRG (AID 2283515). The method, boiled down:
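Concentration-response testing used half-log steps from 100 uM in 0.5% DMSO on human HepaRG cells, 48 h, duplicate wells. Phenobarbital 1 mM served as induction control; LPL mRNA was normalized to ACTB, GAPDH, POLR2A.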

Read-out in test [15]: MicroRNA 122 (MIR122), gene 406906
Description: LTEA_HepaRG_MIR122: Life Technologies and Expression Analysis (LTEA) Assay for MicroRNA 122 (MIR122) using HepaRG (AID 2283516). Further: the transcript read is the microRNA miR-122. In short, it runs like this: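 Human liver HepaRG cultures receive test chemicals for 48 h at eight half-log concentrations from 100 uM. Expression is quantified by qRT-PCR with ACTB/GAPDH/POLR2A normalization and fitted bidirectionally against 0.5% DMSO.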

Read-out in test [16]: matrix metalloproteinase-10 (MMP10), MMP10 (gene 4319)
Description: LTEA_HepaRG_MMP10: Life Technologies and Expression Analysis (LTEA) Assay for matrix metalloproteinase-10 (MMP10) using HepaRG (AID 2283517). The method, boiled down: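 In differentiated HepaRG cultures kept in 0.5% DMSO, test chemicals act for 48 h over an eight-point range with a top dose of 100 uM. Expression is then quantified by TaqMan RT-PCR against ACTB, GAPDH and POLR2A.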

Read-out in the next test: MYC, MYC (gene 4609)
Description: LTEA_HepaRG_MYC: Life Technologies and Expression Analysis (LTEA) Assay for MYC using HepaRG (AID 2283518). In short, it runs like this:
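Expression changes were scored by TaqMan qRT-PCR with ACTB, GAPDH and POLR2A normalization. Cultures in serum-free induction medium received duplicate 8-point concentration series, highest 100 uM, for 48 h; DMSO (0.5%) served as baseline.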

Read-out in test [17]: matrix metalloproteinase-3 (MMP3), MMP3 (gene 4314)
As to the kind of experiment: LTEA_HepaRG_MMP3: Life Technologies and Expression Analysis (LTEA) Assay for matrix metalloproteinase-3 (MMP3) using HepaRG (AID 2283519). The method, boiled down: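 Human liver HepaRG cultures received chemicals (top concentration 100 uM, 0.5% DMSO) for 48 h in duplicate. MMP3 mRNA induction or loss was then assessed via TaqMan qRT-PCR with housekeeping-gene normalisation.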

Read-out in test [18]: Paternally Expressed 10 (PEG10), PEG10 (gene 23089)
Description: LTEA_HepaRG_PEG10: Life Technologies and Expression Analysis (LTEA) Assay for Paternally Expressed 10 (PEG10) using HepaRG (AID 2283520). The method, boiled down: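 Human HepaRG cultures are dosed for 48 h across an eight-point half-log series starting at 100 uM, with 0.5% DMSO as vehicle and baseline. Gain or loss of PEG10 transcript is measured by qRT-PCR and fitted in both directions.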

The source made the active and inactive calls. How the source made its calls: active means hit-call score of the fitted dose curve at least 0.9, where 1 is the maximum; inactive means score below 0.9.

Chain of Hypoxia-inducible factor 1-alpha (Homo sapiens) (Q16665 whole entry, looked up): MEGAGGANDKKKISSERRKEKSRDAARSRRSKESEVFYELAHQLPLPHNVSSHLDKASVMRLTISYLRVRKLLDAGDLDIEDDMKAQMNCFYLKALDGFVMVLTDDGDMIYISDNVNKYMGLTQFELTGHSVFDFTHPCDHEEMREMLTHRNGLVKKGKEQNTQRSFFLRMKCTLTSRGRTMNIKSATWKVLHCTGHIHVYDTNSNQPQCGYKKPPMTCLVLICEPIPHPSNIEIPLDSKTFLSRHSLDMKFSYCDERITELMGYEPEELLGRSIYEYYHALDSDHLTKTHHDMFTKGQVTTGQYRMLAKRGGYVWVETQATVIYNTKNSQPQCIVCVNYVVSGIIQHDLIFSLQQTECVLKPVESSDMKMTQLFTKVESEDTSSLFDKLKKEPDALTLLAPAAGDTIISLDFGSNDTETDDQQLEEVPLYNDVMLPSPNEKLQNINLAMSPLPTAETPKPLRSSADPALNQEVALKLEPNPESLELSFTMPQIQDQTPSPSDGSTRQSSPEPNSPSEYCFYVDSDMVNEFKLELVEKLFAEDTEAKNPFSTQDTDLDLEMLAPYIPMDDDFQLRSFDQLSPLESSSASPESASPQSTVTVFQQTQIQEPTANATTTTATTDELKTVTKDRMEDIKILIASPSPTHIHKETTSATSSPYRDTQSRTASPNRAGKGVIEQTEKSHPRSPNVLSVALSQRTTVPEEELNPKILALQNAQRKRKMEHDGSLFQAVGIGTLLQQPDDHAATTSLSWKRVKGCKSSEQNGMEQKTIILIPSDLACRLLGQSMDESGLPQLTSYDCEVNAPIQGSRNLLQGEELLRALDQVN

For `C[N+](C)(C)CC1CO1` (configuration not stated), the result (in test [1]; in test [2]; in test [3]; in test [4]; with HGF (gene 3082); in [5]) was inactive. In addition, the outcome in [6], in test [7], in test [8], in test [9], in test [10] and in [11] was inactive. Further, the outcome was “inactive” in test [12]; “inactive” in test [13]; “inactive” in test [14]; “inactive” in test [15]; “inactive” in [16]; “inactive” in the test with MYC, MYC (gene 4609). Besides, the outcome in [17] and in test [18] was inactive.

Take `OCCCl`: the result (in test [1]; in test [2]; in test [3]; in [4]; with HGF (gene 3082); in test [5]) was inactive. The call in [6], in test [7], in test [8], in [10], in test [11] and in [12] was inactive. The outcome was “inactive” in [13]; “inactive” in test [14]; “inactive” in [15]; “inactive” in test [16]; “inactive” with MYC, MYC (gene 4609); “inactive” in test [18].

As for `COc1cc(C=O)cc2c1[C@H](COC(N)=O)[C@]1(OC(C)=O)ON2C[C@H]2[C@@H]1N2C(C)=O`, the compound was called inactive (in test [1]; in [2]; with HGF (gene 3082); in test [10]; in test [13]; in test [15]). Also, the outcome in the test with MYC, MYC (gene 4609) was “inactive”; in test [18] it was “inactive”. The AC50 in test [3] was 3940 nM (active); in test [4] it was 827 nM (active); in test [5], 500 nM (active); in [6] it was 1310 nM (active); in [7], 4860 nM (active); in [8] it was 1520 nM (active). Moreover, the AC50 in test [9] was 24700 nM (active); in [11], 1490 nM (active); in test [12], 5000 nM (active); in [14], 272 nM (active); in test [16], 1580 nM (active).

These data come from PubChem BioAssay (EPA / NIEHS).
